# According to PubChem BioAssay AID431 (Sanford-Burnham Center for Chemical Genomics, 2006):
# Out of some 63,000 compounds screened, about 1,100 (1.7%) were called active. This excerpt belongs to a sample that is enriched for actives. Entries with a potency or affinity are not part of this list. Values without a mark were called inactive.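 How the source made its calls: active means compounds whose percent cytotoxicity in the single-dose primary screen, scaled between solvent and toxic-drug controls, exceeds 50; inactive means the rest.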
# Assay: cytotoxicity in KRAS-transformed pancreatic duct cells, primary screen, cell-based, fluorescence, HTS (AID 431);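 further: 0% = DMSO solvent wells and 100% = doxorubicin-treated wells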
# Details: HPDE-C7K KRASV12 cells, Alamar Blue viability, 48 h; at 10 µM; active compounds read high
row,SMILES,cytotoxicity
1,Clc1ccc(-c2noc(CN3CCCC3)n2)cc1,-4.3%
2,CCn1c(=N)c(C(=O)NCc2cccnc2)cc2c(=O)n3cccc(C)c3nc21,1.8%
3,C=CCn1c(N)c(C(=O)NCc2ccco2)sc1=S,7.1%
4,Cc1nc(SCC(=O)NCc2ccco2)c2c3c(sc2n1)CCCC3,2.5%
5,CCCCn1c(=N)n(CC(O)COc2ccccc2)c2ccccc21 (centres undefined),13.3%
6,O=S(=O)(Nc1ccc2c(c1)nc1n2CCN(Cc2ccccc2)C1)c1ccccc1,0.8%
7,O=C(CCC1CCCC1)c1c(O)c2ccccc2oc1=O,18%
8,COc1ccc(-c2cc(C(=O)Nc3ccccc3SC)no2)cc1OC,1.4%
9,COc1ccccc1-c1cc(-c2cc(Cl)ccc2O)n[nH]1,-3.1%
10,Cc1ccccc1OCC(O)Cn1c(SC(C)C)nc2c1c(=O)[nH]c(=O)n2C (centres undefined),-16.9%
11,Cc1nn(C)cc1C1C2=C(CC(C)(C)CC2=O)OC2=C1C(=O)CC(C)(C)C2,2.9%
12,Cn1c(=O)n(CC(=O)OCc2ccccc2)c(=O)c2c1nc1n2CCCN1C1CCCCC1,0.1%
13,COc1cccc(C2CC(=O)Nc3cc4c(cc32)OCCO4)c1OC(C)C (centres undefined),34.4%
14,CC1=C(C(=O)N2CCOCC2)C(c2ccsc2)C2=C(CCCC2=O)N1 (centres undefined),4.5%
15,Cc1nc(NC(=O)c2ccccc2)sc1-c1csc(N)n1,58.6% (active)
16,CCOC(=O)c1cc2c(ccn2C)n1CC(=O)N1CCN(c2ccc(F)cc2)CC1,-18.9%
17,CC(=O)Nc1nc(C)c(Oc2ccccc2)c(=O)[nH]1,6.8%
18,CCCCn1c(NC(=O)c2ccccc2Cl)c(C#N)c2nc3ccccc3nc21,35.8%
19,Cc1ccc(NC(=O)c2ccc(OC(=O)c3ccco3)cc2)cc1,-14.7%
20,CN1CCN(CCC(=O)N2c3ccccc3Sc3ccc(Cl)cc32)CC1,35.1%
21,O=C(Nc1ccccc1N1CCCC1)c1ccc(Br)o1,-3.3%
22,c1cn2cc(CN3CCOCC3)nc2s1,-3.4%
23,COC(=O)c1cc(-c2c(C)oc3cc(OC(C)C)ccc3c2=O)c(C)o1,-13.5%
24,CCCC(=O)N1CCN(c2ccc(NC(=O)c3cc4ccccc4o3)cc2)CC1,-19%
25,Cc1cc(-c2ccco2)n2c(nc3ccccc32)c1C#N,18.2%

row,SMILES,cytotoxicity
1,Cc1csc(NC(=O)c2nc(-c3ccccc3)n(-c3ccccc3)n2)n1,-19.1%
2,Cn1c(SCC(=O)NCc2cccs2)nnc1-c1cccs1,-2.7%
3,Cc1cc(C)c2ccc(N)nc2c1O,121% (active)
4,CCOC(=O)/C=C1\SCC(=O)N1Cc1nnc(-c2ccccc2Br)o1,-23.5%
5,Cc1ccc(NC(=O)CSCc2c(C)noc2C)cc1C,-2.9%
6,COc1cccc(-c2nnc(NC(=O)c3ccc(S(=O)(=O)N4CC(C)OC(C)C4)cc3)o2)c1 (centres undefined),-4.2%
7,CC(NC(=O)NCC1CCCO1)(C(F)(F)F)C(F)(F)F (centres undefined),-11.1%
8,Oc1c(CN2CCN(c3ccccn3)CC2)cc(Cl)c2cccnc12,28.4%
9,CCOC(=O)c1c(C)noc1CP(=O)(c1ccccc1)c1ccccc1,2.6%
10,Cn1c(NCc2ccccc2)nc2c1c(=O)n(Cc1ccc(Br)cc1)c(=O)n2C,21.3%
11,O=C(NCN1C(=O)C2C3C=CC(C3)C2C1=O)Nc1nccs1 (centres undefined),-8.1%
12,CCOc1ccc(S(=O)(=O)Nc2cc(OC)ccc2OC)cc1,75.9% (active)
13,Cn1nc(-c2ccc(N3CCCCC3)c(NC(=O)c3ccco3)c2)c2ccccc2c1=O,57.8% (active)
14,Cc1c(C(=O)N2CCOCC2)[nH]c2c1C(=O)CC(c1ccc(Cl)cc1)C2 (centres undefined),-7.4%
15,CC(C)c1ccc(NC(=O)C(c2ccccc2)N2CCN(C(=O)c3ccco3)CC2)cc1 (centres undefined),-11.8%
16,COc1ccc2c(c1)sc1nc(-c3ccccc3)cn12,53.3% (active)
17,CC(=O)Nc1ccc(NC(=O)Oc2ccccc2)cc1,-2.5%
18,CCN1CCN(C(=O)C2CCN(Cc3nc(-c4cccc(Cl)c4)oc3C)CC2)CC1,1.9%
19,Cc1ccc(Cl)cc1NC(=O)CC(O)(C(F)(F)F)C(F)(F)F,57.3% (active)
20,Cc1occc1-c1nnc(SCC(=O)N2CCCc3ccccc32)n1Cc1ccco1,-3.2%
21,CC1CCCCN1CC(=O)Nc1sc2c(c1C#N)CCC2 (centres undefined),-11.1%
22,COc1ccc(-c2cc(C(F)(F)F)nc(N3CCCCC3)n2)cc1OC,-2.6%
23,CCCCn1c(SCC(=O)NCc2ccco2)nnc1-c1ccoc1C,-26.4%
24,COc1ccc(-c2oc3ncn4nc(Cc5ccccc5)nc4c3c2-c2ccc(OC)cc2)cc1,57% (active)
